About 8,800 targets were measured; listed, in parts, are those with a hit and a random draw of the rest. About 0.5% of all pairs of compound and target were hits. Values without a mark were called inactive.
Tests used:
Experiment in all cases: log2 fold change, soluble protein after heating vs DMSO (PISA); higher = thermal stabilisation; K562 lysate, 10 uM; active = over 0.2 and 3.5 SD of the protein, either way, in both replicates (recomputed)
vemurafenib = compound: CCCS(=O)(=O)Nc1ccc(F)c(C(=O)c2c[nH]c3ncc(-c4ccc(Cl)cc4)cc23)c1F [vemurafenib]
Summary of the method: (§1)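 Log-two fold change in thermal stability relative to solvent controls is reported from duplicates. For each sample, crude K562 extract from dounce-homogenised pellets in PBS pH 7.4 with 1 mM MgCl2, at 1 mg/mL protein, was treated with 10 μM compound for 30 min. Aliquots heated for 3 min across 48°C-58°C were pooled, brought to 0.5% NP-40 at 4°C and cleared at 21,000xg for 90 min. The supernatant was quantified by TMTpro 16plex LC-MS/MS with channel sums equalised.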

[1] = compound: CCCS(=O)(=O)Nc1ccc(F)c(C(=O)c2c[nH]c3ncc(Cl)cc23)c1F
Summary of the method: as §1

barasertib = compound: CCN(CCCOc1ccc2c(Nc3cc(CC(=O)Nc4cccc(F)c4)[nH]n3)ncnc2c1)CCOP(=O)(O)O [barasertib]
Summary of the method: as §1

[2] = compound: CC[C@@H]1C(=O)N(C)c2cnc(Nc3ccc(C(=O)NC4CCN(C)CC4)cc3OC)nc2N1C1CCCC1
Summary of the method: as §1

volasertib = compound: CC[C@@H]1C(=O)N(C)c2cnc(Nc3ccc(C(=O)N[C@H]4CC[C@H](N5CCN(CC6CC6)CC5)CC4)cc3OC)nc2N1C(C)C [volasertib]
Summary of the method: as §1

[3] = compound: CCn1c(C(=O)N(C2CC2)C2CC2)cc2c3c(ncn3C)c(Nc3cc(C)n(C)n3)nc21
Summary of the method: as §1

[4] = compound: CCn1cc(-c2ccnc3[nH]c(-c4cccc(CN(C)C)c4)cc23)c(-c2ccc(NC(=O)N(C)C)cc2)n1
Summary of the method: as §1

[5] = compound: CN1CCC(CNc2ccc3ncc(-c4cccc(OC(F)(F)F)c4)n3n2)CC1
Summary of the method: as §1

saracatinib = compound: CN1CCN(CCOc2cc(OC3CCOCC3)c3c(Nc4c(Cl)ccc5c4OCO5)ncnc3c2)CC1 [saracatinib]
Summary of the method: as §1

sotrastaurin = compound: CN1CCN(c2nc(C3=C(c4c[nH]c5ccccc45)C(=O)NC3=O)c3ccccc3n2)CC1 [sotrastaurin]
Summary of the method: as §1

alvocidib = compound: CN1CC[C@H](c2c(O)cc(O)c3c(=O)cc(-c4ccccc4Cl)oc23)[C@H](O)C1 [alvocidib]
Summary of the method: as §1

Tubastatin A = compound: CN1CCc2c(c3ccccc3n2Cc2ccc(C(=O)NO)cc2)C1 [Tubastatin A]
Summary of the method: as §1

[6] = compound: CNC(=O)C1=CC=CC=C1NC2=NC(=NC=C2Cl)NC3=C(C=C(C=C3)N4CCOCC4)OC
Summary of the method: as §1

defactinib = compound: CNC(=O)c1ccc(Nc2ncc(C(F)(F)F)c(NCc3nccnc3N(C)S(C)(=O)=O)n2)cc1 [defactinib]
Summary of the method: as §1

[7] = compound: CNc1nc(-c2ccc3c(N)n[nH]c3c2)cc(N2C[C@@H](C(=O)NC3CCCCC3)CC[C@H]2C)n1
Summary of the method: as §1

encorafenib = compound: COC(=O)N[C@@H](C)CNc1nccc(-c2cn(C(C)C)nc2-c2cc(Cl)cc(NS(C)(=O)=O)c2F)n1 [encorafenib]
Summary of the method: as §1

[8] = compound: COC(=O)[C@H](CCSC)NC(=O)C1=C(C=C(C=C1)NC[C@H](CS)N)C2=CC=CC=C2
Summary of the method: as §1

alisertib = compound: COc1cc(Nc2ncc3c(n2)-c2ccc(Cl)cc2C(c2c(F)cccc2OC)=NC3)ccc1C(=O)O [alisertib]
Summary of the method: as §1

[9] = compound: COc1cc2nc(-c3cc(F)ccc3O)nc(N[C@@H]3CNC[C@H]3C(C)(C)O)c2cc1OC
Summary of the method: as §1

gefitinib = compound: COc1cc2ncnc(Nc3ccc(F)c(Cl)c3)c2cc1OCCCN1CCOCC1 [gefitinib]
Summary of the method: as §1

UniProt Q9BZD4, sequence (Q9BZD4 whole entry, looked up): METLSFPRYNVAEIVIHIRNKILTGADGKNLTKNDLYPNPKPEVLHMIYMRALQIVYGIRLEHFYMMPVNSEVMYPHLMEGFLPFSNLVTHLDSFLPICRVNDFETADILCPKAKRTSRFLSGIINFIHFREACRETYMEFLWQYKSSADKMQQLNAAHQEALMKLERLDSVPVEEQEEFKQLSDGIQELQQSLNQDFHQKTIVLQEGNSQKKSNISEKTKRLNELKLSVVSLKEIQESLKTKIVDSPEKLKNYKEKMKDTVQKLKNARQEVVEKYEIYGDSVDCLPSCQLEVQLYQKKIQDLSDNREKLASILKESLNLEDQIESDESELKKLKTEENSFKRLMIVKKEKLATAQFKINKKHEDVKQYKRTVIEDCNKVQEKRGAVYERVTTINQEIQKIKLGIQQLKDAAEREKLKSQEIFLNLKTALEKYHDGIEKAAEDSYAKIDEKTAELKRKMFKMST
UniProt Q9NZT2, sequence (Q9NZT2 whole entry, looked up): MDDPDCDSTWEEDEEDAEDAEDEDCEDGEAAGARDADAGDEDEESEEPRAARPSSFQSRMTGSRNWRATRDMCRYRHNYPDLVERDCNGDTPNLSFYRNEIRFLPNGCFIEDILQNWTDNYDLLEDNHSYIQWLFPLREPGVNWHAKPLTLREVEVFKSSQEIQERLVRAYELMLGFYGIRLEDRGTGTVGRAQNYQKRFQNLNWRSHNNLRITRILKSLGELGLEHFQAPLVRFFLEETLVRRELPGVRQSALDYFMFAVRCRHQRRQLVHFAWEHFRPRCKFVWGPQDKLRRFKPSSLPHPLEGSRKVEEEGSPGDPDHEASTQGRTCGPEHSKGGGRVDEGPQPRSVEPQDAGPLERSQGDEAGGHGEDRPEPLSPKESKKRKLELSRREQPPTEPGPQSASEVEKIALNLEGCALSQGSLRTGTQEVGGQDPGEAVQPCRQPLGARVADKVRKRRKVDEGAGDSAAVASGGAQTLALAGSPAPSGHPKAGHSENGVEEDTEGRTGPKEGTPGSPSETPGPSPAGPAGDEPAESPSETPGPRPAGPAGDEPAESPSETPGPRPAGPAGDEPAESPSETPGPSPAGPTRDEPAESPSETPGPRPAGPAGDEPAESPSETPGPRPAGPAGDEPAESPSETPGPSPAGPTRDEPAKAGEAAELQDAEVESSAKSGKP
UniProt O60313, sequence (O60313 whole entry, looked up): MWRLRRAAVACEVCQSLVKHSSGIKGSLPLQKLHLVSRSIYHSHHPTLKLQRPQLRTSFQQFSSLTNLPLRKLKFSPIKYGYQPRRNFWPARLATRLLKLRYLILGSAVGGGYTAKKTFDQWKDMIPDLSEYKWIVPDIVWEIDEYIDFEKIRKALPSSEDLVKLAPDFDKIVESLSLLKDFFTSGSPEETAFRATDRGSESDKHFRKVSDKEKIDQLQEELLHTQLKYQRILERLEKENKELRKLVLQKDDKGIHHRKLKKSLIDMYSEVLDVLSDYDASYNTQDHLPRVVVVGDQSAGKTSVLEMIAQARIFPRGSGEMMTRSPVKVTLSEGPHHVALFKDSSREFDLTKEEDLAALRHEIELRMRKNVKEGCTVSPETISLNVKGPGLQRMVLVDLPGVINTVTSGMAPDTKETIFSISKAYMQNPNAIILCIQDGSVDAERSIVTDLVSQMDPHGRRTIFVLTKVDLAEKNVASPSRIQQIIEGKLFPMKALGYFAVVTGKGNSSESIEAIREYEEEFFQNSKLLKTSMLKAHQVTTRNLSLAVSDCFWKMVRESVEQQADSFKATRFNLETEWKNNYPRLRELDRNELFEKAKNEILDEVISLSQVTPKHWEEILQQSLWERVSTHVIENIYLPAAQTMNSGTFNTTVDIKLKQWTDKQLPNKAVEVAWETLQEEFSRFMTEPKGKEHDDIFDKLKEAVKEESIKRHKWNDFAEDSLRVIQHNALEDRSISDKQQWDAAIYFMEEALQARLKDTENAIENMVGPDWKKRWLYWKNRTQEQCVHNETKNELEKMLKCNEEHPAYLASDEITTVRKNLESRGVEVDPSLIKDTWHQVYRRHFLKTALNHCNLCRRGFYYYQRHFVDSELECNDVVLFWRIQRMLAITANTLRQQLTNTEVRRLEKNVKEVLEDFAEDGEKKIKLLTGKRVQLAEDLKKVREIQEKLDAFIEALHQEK
MTHFD1, A0A384N5Y3, sequence (A0A384N5Y3 whole entry, looked up): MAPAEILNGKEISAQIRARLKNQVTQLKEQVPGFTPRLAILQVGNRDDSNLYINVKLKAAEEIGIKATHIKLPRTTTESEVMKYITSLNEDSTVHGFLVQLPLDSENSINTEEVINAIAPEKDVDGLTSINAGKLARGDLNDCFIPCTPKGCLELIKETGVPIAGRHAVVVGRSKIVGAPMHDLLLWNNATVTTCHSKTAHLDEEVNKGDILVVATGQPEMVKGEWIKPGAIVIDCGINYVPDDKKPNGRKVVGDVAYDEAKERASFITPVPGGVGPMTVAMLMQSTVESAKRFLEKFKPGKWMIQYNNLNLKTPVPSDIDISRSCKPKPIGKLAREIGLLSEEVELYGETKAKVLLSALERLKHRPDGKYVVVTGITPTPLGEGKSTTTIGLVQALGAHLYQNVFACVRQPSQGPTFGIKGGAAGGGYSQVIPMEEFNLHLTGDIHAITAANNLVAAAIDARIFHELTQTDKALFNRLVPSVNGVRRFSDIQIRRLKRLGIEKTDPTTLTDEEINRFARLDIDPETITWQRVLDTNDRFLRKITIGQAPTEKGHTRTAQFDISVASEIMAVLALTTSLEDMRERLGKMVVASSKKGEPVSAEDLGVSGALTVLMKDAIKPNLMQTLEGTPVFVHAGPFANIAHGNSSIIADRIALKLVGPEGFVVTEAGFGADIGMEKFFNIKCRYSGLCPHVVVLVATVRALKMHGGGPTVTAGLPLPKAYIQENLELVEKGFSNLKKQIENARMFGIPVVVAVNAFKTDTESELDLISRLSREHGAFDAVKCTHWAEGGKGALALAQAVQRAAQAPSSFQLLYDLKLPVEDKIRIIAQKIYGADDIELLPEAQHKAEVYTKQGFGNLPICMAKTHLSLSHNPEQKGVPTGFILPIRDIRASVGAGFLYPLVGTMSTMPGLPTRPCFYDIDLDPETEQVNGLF
UniProt P40261, sequence (P40261 whole entry, looked up): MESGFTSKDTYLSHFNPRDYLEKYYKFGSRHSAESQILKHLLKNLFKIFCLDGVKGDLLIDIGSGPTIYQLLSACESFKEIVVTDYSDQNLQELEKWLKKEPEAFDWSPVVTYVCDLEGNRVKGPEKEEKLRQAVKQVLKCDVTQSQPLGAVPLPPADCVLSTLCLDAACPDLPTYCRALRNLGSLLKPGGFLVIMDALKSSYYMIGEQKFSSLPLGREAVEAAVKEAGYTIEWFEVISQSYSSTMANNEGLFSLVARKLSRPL
UniProt Q8NC60, sequence (Q8NC60 whole entry, looked up): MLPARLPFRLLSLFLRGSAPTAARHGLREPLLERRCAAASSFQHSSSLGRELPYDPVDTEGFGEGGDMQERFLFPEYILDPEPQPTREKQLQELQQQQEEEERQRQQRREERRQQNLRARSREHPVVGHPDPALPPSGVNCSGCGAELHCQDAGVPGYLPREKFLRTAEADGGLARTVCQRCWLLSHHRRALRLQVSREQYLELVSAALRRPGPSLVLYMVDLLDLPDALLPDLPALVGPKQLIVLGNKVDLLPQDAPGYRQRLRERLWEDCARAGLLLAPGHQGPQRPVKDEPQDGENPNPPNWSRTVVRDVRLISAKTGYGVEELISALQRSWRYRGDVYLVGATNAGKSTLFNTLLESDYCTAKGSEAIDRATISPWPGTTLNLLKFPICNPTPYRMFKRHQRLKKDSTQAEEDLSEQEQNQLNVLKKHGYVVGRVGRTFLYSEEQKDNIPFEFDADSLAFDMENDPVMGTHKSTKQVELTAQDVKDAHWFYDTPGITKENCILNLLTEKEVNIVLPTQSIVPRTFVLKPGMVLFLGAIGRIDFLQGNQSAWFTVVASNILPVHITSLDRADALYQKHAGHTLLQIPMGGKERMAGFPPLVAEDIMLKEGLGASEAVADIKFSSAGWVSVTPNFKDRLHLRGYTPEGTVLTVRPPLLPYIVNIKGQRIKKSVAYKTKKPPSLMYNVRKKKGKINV
UniProt Q8N1F7, sequence (Q8N1F7 whole entry, looked up): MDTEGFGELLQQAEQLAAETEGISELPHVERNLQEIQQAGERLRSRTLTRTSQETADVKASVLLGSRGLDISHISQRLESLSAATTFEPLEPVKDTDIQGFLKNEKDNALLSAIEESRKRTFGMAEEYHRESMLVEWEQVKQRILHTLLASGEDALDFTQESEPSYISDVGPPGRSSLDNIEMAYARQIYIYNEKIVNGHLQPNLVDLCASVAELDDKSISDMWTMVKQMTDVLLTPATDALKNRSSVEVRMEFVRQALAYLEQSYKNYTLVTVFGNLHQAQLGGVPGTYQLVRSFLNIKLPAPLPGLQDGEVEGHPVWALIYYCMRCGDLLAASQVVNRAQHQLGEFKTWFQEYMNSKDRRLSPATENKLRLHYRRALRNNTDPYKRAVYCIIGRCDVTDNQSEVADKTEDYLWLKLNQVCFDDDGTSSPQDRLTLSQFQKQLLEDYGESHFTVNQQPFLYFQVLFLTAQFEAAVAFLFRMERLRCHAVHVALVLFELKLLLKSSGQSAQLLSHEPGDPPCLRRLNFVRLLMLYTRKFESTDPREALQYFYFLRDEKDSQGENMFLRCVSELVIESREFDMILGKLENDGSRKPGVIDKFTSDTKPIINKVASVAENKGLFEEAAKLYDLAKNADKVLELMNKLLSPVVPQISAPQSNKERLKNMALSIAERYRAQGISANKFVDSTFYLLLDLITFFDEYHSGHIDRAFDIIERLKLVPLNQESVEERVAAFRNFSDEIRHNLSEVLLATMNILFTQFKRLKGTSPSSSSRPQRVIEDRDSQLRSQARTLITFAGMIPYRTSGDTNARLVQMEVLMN

| Target | log2 fold change (vemurafenib) | log2 fold change [1] | log2 fold change (barasertib) | log2 fold change [2] | log2 fold change (volasertib) | log2 fold change [3] | log2 fold change [4] | log2 fold change [5] | log2 fold change (saracatinib) | log2 fold change (sotrastaurin) | log2 fold change (alvocidib) | log2 fold change (Tubastatin A) | log2 fold change [6] | log2 fold change (defactinib) | log2 fold change [7] | log2 fold change (encorafenib) | log2 fold change [8] | log2 fold change (alisertib) | log2 fold change [9] | log2 fold change (gefitinib) |
| --- | --- | --- | --- | --- | --- | --- | --- | --- | --- | --- | --- | --- | --- | --- | --- | --- | --- | --- | --- | --- |
| MTHFD1, A0A384N5Y3 | 0.058 | 0.011 | 0.017 | -0.06 | -0.112 | 0.059 | 0.008 | -0.053 | -0.012 | 0.039 | 0.036 | -0.076 | -0.01 | 0.03 | 0.002 | -0.016 | 0.145 | -0.007 | -0.012 | -0.025 |
| OPA1 isoform 2 (UniProt O60313) | 0.022 | 0.029 | 0.024 | -0.057 | -0.033 | 0.037 | -0.016 | -0.192 | 0.007 | 0.014 | 0.012 | 0.038 | -0.032 | -0.013 | -0.042 | -0.017 | 0.053 | 0.03 | -0.041 | -0.003 |
| NUP93 (UniProt Q8N1F7) | -0.001 | 0.014 | 0.036 | -0.069 | -0.094 | 0.044 | -0.048 | -0.079 | 0.013 | 0.028 | -0.006 | -0.085 | -0.013 | 0.023 | -0.097 | 0.029 | 0.027 | 0.01 | -0.007 | 0.014 |
| OGFR (UniProt Q9NZT2) | -0.033 | 0.025 | 0.003 | -0.012 | -0.067 | 0.004 | 0.12 | -0.039 | 0.022 | 0.053 | 0.022 | -0.089 | 0.002 | -0.015 | -0.03 | 0.02 | 0.089 | -0.003 | -0.003 | -0.004 |
| NFATC2IP (UniProt Q8NCF5) | -0.024 | 0.069 | 0.041 | 0.033 | 0.006 | 0 | 0.076 | -0.031 | 0.003 | -0.004 | -0.015 | 0.002 | 0.052 | 0 | 0.002 | 0.003 | -0.208 (active) | -0.009 | -0.001 | 0.023 |
| NNMT (UniProt P40261) | 0.024 | -0.036 | -0.059 | 0.008 | 0.056 | 0.015 | -0.062 | 0.03 | -0.043 | 0.021 | -0.001 | -0.03 | 0 | -0.049 | -0.086 | 0.043 | -0.317 (active) | 0 | 0.009 | 0.004 |
| NOA1 (UniProt Q8NC60) | 0.041 | -0.009 | 0.043 | 0.029 | -0.024 | -0.083 | -0.229 | 0.028 | 0.016 | 0.037 | -0.016 | -0.11 | 0.063 | -0.076 | 0.063 | -0.049 | -0.023 | 0.039 | 0.023 | -0.042 |
| NUF2 (UniProt Q9BZD4) | -0.01 | 0.016 | 0.048 | -0.126 | -0.029 | 0.016 | -0.069 | -0.101 | 0.032 | 0.03 | 0 | -0.13 | 0.03 | 0.021 | -0.007 | 0.027 | 0.264 (active) | -0.012 | 0.013 | -0.033 |

Reference: the supplement of paper PMC10849652
